{"source": "ChEMBL document CHEMBL3988442", "about": "“University of Dundee, Small-Polar-MMV Screening Library” (2021)", "system": "Trypanosoma brucei", "test": "Trypanosoma brucei 72 hour study", "assay_type": "functional, organism-based", "parameters": "scale not given: in the data most compounds retested in dose-response had high values", "note": "About 960 (1.5%) of roughly 66,000 compounds showed an effect of 50% or more. For the sample, strong results were picked, then their nearest neighbours and some compounds at random.", "data": [{"smiles": "CCc1n[nH]c(C2CN(C(=O)c3cnc(C)cn3)CCO2)n1", "note": "(stereo not given)", "values": [{"measurement": "Percent Effect", "setting": "10 µM", "value": -10.87, "unit": "%"}]}, {"smiles": "Cc1noc(C)c1CN1CCN(CC2CC2)c2ncccc2C1.O=C(O)C(F)(F)F.O=C(O)C(F)(F)F", "values": [{"measurement": "Percent Effect", "setting": "30 µM, 30.03 µM", "value": -2.749, "unit": "%"}]}, {"smiles": "CNC(=O)C1CCCCN1C(=O)C1CCN(S(C)(=O)=O)CC1", "note": "(stereo not given)", "values": [{"measurement": "Percent Effect", "setting": "30.3 µM, […]", "value": 4.842, "unit": "%"}]}, {"smiles": "Cc1nc(Nc2nncs2)cc(C2CNC2)n1.O=C(O)C(F)(F)F", "values": [{"measurement": "Percent Effect", "setting": "30.3 µM, […]", "value": -21.99, "unit": "%"}]}, {"smiles": "CC(C)NC(=O)N1CCN(CCn2cccn2)c2ncccc2C1.O=C(O)C(F)(F)F", "values": [{"measurement": "Percent Effect", "setting": "30.3 µM, […]", "value": -82.31, "unit": "%"}]}, {"smiles": "CN(C)CC(=O)N1CCCC2(CCN(c3ccccc3)C2=O)C1.O=C(O)C(F)(F)F", "note": "(stereo not given)", "values": [{"measurement": "Percent Effect", "setting": "30.3 µM, […]", "value": -9.805, "unit": "%"}]}, {"smiles": "Cc1noc(C)c1CN1C[C@H](OCc2ccncc2)[C@H]2OCCC[C@H]21.O=C(O)C(F)(F)F.O=C(O)C(F)(F)F", "values": [{"measurement": "Percent Effect", "setting": "30 µM, 30.03 µM", "value": 3.056, "unit": "%"}]}, {"smiles": "CN(C)C(=O)[C@@H]1C[C@@H]2[C@@H](CCN2Cc2nccs2)O1.O=C(O)C(F)(F)F", "values": [{"measurement": "Percent Effect", "setting": "30.3 µM, […]", "value": -77.1, "unit": "%"}]}, {"smiles": "Cn1ccc(CN2CCCC23CCN(Cc2ccccc2F)CC3)n1.O=C(O)C(F)(F)F.O=C(O)C(F)(F)F", "values": [{"measurement": "Percent Effect", "setting": "30.3 µM, […]", "value": -74.92, "unit": "%"}]}, {"smiles": "O=C(NC1CC1)N1CCOCC2(CCN(Cc3cccs3)C2)C1.O=C(O)C(F)(F)F", "note": "(stereo not given)", "values": [{"measurement": "Percent Effect", "setting": "30.3 µM, […]", "value": -9.319, "unit": "%"}]}, {"smiles": "Cl.c1nn(C2CCCCC2)cc1-c1cncn1CCCN1CCCCC1", "values": [{"measurement": "Percent Effect", "setting": "30.3 µM, […]", "value": -11.05, "unit": "%"}]}, {"smiles": "Cc1cccc(C(=O)N2CCC3(CCN(c4cnn(C)c4)C3=O)C2)n1.O=C(O)C(F)(F)F", "note": "(stereo not given)", "values": [{"measurement": "Percent Effect", "setting": "30 µM, 30.03 µM", "value": -10.65, "unit": "%"}]}, {"smiles": "c1cncc(-c2nc3c(c(NCC4(c5ccncc5)CC4)n2)CCC3)c1", "values": [{"measurement": "Percent Effect", "setting": "30 µM, 30.03 µM", "value": -5.668, "unit": "%"}]}, {"smiles": "CCc1noc(CNc2nc(-c3cccnc3)nc3c2CCNCC3)n1", "values": [{"measurement": "Percent Effect", "setting": "30.3 µM, […]", "value": 2.358, "unit": "%"}]}, {"smiles": "CC(O)CNc1nc(-c2cccnc2)nc2c1CCC2", "note": "(stereo not given)", "values": [{"measurement": "Percent Effect", "setting": "30 µM, 30.03 µM", "value": 5.601, "unit": "%"}]}, {"smiles": "Cl.NC1CCc2nc(-c3cccnc3)nc(Nc3ccc(F)cc3)c2C1", "note": "(stereo not given)", "values": [{"measurement": "Percent Effect", "setting": "30.3 µM, […]", "value": 100.3, "unit": "%"}]}, {"smiles": "CN(CC1CCCO1)c1nc(-c2cccnc2)nc2c1CCNCC2", "note": "(stereo not given)", "values": [{"measurement": "Percent Effect", "setting": "30 µM, 30.03 µM", "value": 0.7603, "unit": "%"}]}, {"smiles": "CN(C)c1cccc(C(=O)N2CCCC2c2ncc3c(n2)CCNC3)c1.Cl", "note": "(stereo not given)", "values": [{"measurement": "Percent Effect", "setting": "30.3 µM, […]", "value": -32.8, "unit": "%"}]}, {"smiles": "CNS(=O)(=O)c1ccc(CNC(=O)N2CCOC(C)C2)cc1", "note": "(stereo not given)", "values": [{"measurement": "Percent Effect", "setting": "30.3 µM, […]", "value": -5.397, "unit": "%"}]}, {"smiles": "Cc1ccc2[nH]c(CNC(=O)C3CC4(CCNCC4)CN3C)nc2c1C", "note": "(stereo not given)", "values": [{"measurement": "Percent Effect", "setting": "30 µM, 30.03 µM", "value": -11.35, "unit": "%"}]}, {"smiles": "CN(Cc1cncnc1)[C@@H]1CN(C(=O)c2ccco2)[C@@H]2CCCO[C@H]12.O=C(O)C(F)(F)F", "values": [{"measurement": "Percent Effect", "setting": "30.3 µM, […]", "value": -35.75, "unit": "%"}]}, {"smiles": "c1cnc(N2CCC(c3csc(Nc4cnccn4)n3)CC2)nc1", "values": [{"measurement": "Percent Effect", "setting": "30.3 µM, […]", "value": 69.17, "unit": "%"}]}, {"smiles": "NC(=O)CN1CCC(c2csc(Nc3cnccn3)n2)CC1", "values": [{"measurement": "Percent Effect", "setting": "30.3 µM, […]", "value": 30.88, "unit": "%"}]}, {"smiles": "c1cnc(N2CCCC(c3csc(Nc4cnccn4)n3)C2)nc1", "note": "(stereo not given)", "values": [{"measurement": "Percent Effect", "setting": "30.3 µM, […]", "value": 86.19, "unit": "%"}]}, {"smiles": "CCC(=O)N1CCCC1c1csc(Nc2cnccn2)n1", "note": "(stereo not given)", "values": [{"measurement": "Percent Effect", "setting": "30.3 µM, […]", "value": 65.49, "unit": "%"}]}, {"smiles": "Cc1nc(Nc2cnccn2)cc(C2CCN(c3ncccn3)C2)n1", "note": "(stereo not given)", "values": [{"measurement": "Percent Effect", "setting": "30.3 µM, […]", "value": 26.81, "unit": "%"}]}, {"smiles": "COCC(=O)N1CCCC1c1csc(Nc2cnccn2)n1", "note": "(stereo not given)", "values": [{"measurement": "Percent Effect", "setting": "30.3 µM, […]", "value": 22.69, "unit": "%"}]}, {"smiles": "c1cnc(Nc2cncc(C3CCCN(c4ncccn4)C3)n2)nc1", "note": "(stereo not given)", "values": [{"measurement": "Percent Effect", "setting": "30.3 µM, […]", "value": -5.193, "unit": "%"}]}, {"smiles": "OCCN1CCC(c2csc(Nc3cnccn3)n2)CC1", "values": [{"measurement": "Percent Effect", "setting": "30.3 µM, […]", "value": 6.088, "unit": "%"}]}, {"smiles": "CC(=O)N1CCCC1c1csc(Nc2cnccn2)n1", "note": "(stereo not given)", "values": [{"measurement": "Percent Effect", "setting": "30 µM, 30.03 µM", "value": -20, "unit": "%"}]}, {"smiles": "Cc1c[nH]nc1C1CCCN1Cc1nccn1C.O=CO", "note": "(stereo not given)", "values": [{"measurement": "Percent Effect", "setting": "30.3 µM, […]", "value": -18.81, "unit": "%"}]}, {"smiles": "CN1CCC(CN2CCC3(CCCN(Cc4ccoc4)C3)C2=O)CC1.O=C(O)C(F)(F)F.O=C(O)C(F)(F)F", "note": "(stereo not given)", "values": [{"measurement": "Percent Effect", "setting": "30.3 µM, […]", "value": -15.67, "unit": "%"}]}, {"smiles": "Cn1cc(-c2ncc3c(c2C(=O)O)CCN(Cc2ccco2)C3)cn1.O=C(O)C(F)(F)F", "values": [{"measurement": "Percent Effect", "setting": "30.3 µM, […]", "value": -50.82, "unit": "%"}]}, {"smiles": "CN(C)C1CCC2(CCN(Cc3cccnc3)CC2)c2ccccc21.O=C(O)C(F)(F)F.O=C(O)C(F)(F)F.O=C(O)C(F)(F)F", "note": "(stereo not given)", "values": [{"measurement": "Percent Effect", "setting": "30.3 µM, […]", "value": -21.62, "unit": "%"}]}, {"smiles": "Clc1cccc(C2CCN(c3ncnc4c3CCNC4)C2)c1", "note": "(stereo not given)", "values": [{"measurement": "Percent Effect", "setting": "30.3 µM, […]", "value": 68.15, "unit": "%"}]}, {"smiles": "c1cc(C2CCN(c3ncnc4c3CCNCC4)CC2)ccn1", "values": [{"measurement": "Percent Effect", "setting": "30.3 µM, […]", "value": 2.643, "unit": "%"}]}, {"smiles": "c1ccc(C2CCN(c3ncnc4c3CCNC4)CC2)cc1", "values": [{"measurement": "Percent Effect", "setting": "30.3 µM, […]", "value": 50.1, "unit": "%"}]}, {"smiles": "c1ccc(C2CCCN(c3ncnc4c3CCNC4)CC2)cc1", "note": "(stereo not given)", "values": [{"measurement": "Percent Effect", "setting": "30.3 µM, […]", "value": 41.62, "unit": "%"}]}, {"smiles": "c1ccn2c(C3CCCN(c4ncnc5c4CCNC5)C3)nnc2c1", "note": "(stereo not given)", "values": [{"measurement": "Percent Effect", "setting": "30 µM, 30.03 µM", "value": -44.47, "unit": "%"}]}, {"smiles": "c1ccc2c(c1)CN(c1ncnc3c1CCNC3)CCO2", "values": [{"measurement": "Percent Effect", "setting": "30.3 µM, […]", "value": 5.814, "unit": "%"}]}, {"smiles": "CCCC(=O)NC1CCN(c2ccccc2S(=O)(=O)CC)CC1", "values": [{"measurement": "Percent Effect", "setting": "30.3 µM, […]", "value": -21.44, "unit": "%"}]}, {"smiles": "CCNc1ncc2c(n1)CN(c1ccc(CC)cc1)C2=O", "values": [{"measurement": "Percent Effect", "setting": "30.3 µM, […]", "value": -19.29, "unit": "%"}]}, {"smiles": "COc1cccc(Cc2nc3c([nH]2)CC(C)(C)CNC3=O)c1OC", "values": [{"measurement": "Percent Effect", "setting": "30 µM, 30.03 µM", "value": 5.431, "unit": "%"}]}, {"smiles": "O=C1NCCN1C1CCN(Cc2nc(-c3ccccc3)no2)CC1", "values": [{"measurement": "Percent Effect", "setting": "30.3 µM, […]", "value": 2.472, "unit": "%"}, {"measurement": "Percent Effect", "setting": "10 mM, 10 mM as filed; unlikely as a test dose", "value": -47.27, "unit": "%"}]}]}
